A selection: hits, their analogues and other compounds. The true share with any hit is near 1.8%.
LYPLA2 counter: blocks human lysophospholipase 2, a PME1 counter-screen; hit rate 0.38% among 320,000; inhibition, % at 5.9 µM; recombinant LYPLA2, FP-Rh probe fluorescence polarization; O95372;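 active = inhibition above the screen-wide mean plus 3 SD, limit set per campaign, cut at about 26% in these data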;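 also: 0% = LYPLA2 with DMSO and 100% = wells lacking LYPLA2 enzyme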
PME-1 primary: PME-1 (human) inhibition; Q9Y570; recombinant PME-1, FP-Rh probe fluorescence polarization; AID 2130; hit rate 0.53% among 320,000; inhibition, % at 5.9 µM;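 active = inhibition above the campaign mean of all compounds plus 3 SD, cut at about 26% in these data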;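 also: competitive labeling of PME-1 active site by serine hydrolase directed probe; 0% = PME-1 with DMSO and 100% = wells lacking PME-1 enzyme; inhibitors block probe labeling so polarization falls and inhibition rises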
Target sequence (Q9Y570 whole entry, looked up): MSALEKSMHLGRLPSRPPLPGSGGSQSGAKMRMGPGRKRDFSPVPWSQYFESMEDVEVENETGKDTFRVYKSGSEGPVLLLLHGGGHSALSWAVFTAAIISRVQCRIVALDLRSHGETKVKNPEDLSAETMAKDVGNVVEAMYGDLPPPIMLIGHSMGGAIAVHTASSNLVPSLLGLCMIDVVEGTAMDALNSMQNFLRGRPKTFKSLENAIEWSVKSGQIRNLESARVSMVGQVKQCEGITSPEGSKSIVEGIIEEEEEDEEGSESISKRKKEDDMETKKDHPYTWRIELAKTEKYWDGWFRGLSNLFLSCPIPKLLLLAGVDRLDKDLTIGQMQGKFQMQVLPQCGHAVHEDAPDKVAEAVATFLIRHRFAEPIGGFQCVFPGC
Fam108B counter: counter-screen for RBBP9 inhibitors: inhibitors of mouse Fam108B; recombinant Fam108B, FP-Rh probe fluorescence polarization; inhibition, % at 9.51 µM; hit rate 0.33% among 300,000;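 active = inhibition above the screen mean inhibition plus 3 SD, computed separately per campaign, cut at about 18% in these data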;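 also: inhibitors lower polarization as less probe binds the enzyme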
GSTO1 counter: blocks human GSTO1 in RBBP9 counter-screen; hit rate 1.1% among 300,000; P78417; recombinant GSTO1, activity-based probe fluorescence polarization; AID 1974; inhibition, % at 5.96 µM;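 active = inhibition above the campaign mean inhibition plus 3 SD, cut at about 35% in these data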;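 also: 0% = GSTO1-1 with DMSO and 100% = wells lacking GSTO1-1 enzyme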
PAD4 inh: PAD4 (human) enzyme inhibition | Q9UM07 | recombinant PAD4, RCA probe fluorescence polarization | inhibition, % at 6.36 µM | hit rate 0.41% among 330,000;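 active = percent inhibition above a cutoff equal to the mean of all tested compounds plus 3 SD, cut at about 15% in these data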;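 also: 0% = PAD4 with RCA probe and DMSO and 100% = probe without PAD4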
LYPLA1 inh: counter-screen for PME1 inhibitors: inhibitors of human LYPLA1. hit rate 0.16% among 320,000. recombinant LYPLA1, FP-Rh probe fluorescence polarization. inhibition, % at 5.9 µM. O75608;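 active = inhibition above the mean of all tested compounds plus 3 SD, set per campaign, cut at about 14% in these data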;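 also: inhibitors block serine hydrolase probe labeling of LYPLA1 so polarization falls; 0% = enzyme with DMSO and 100% = wells lacking LYPLA1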
The depositor's hits bear a star; . = no result shown.

SMILES	LYPLA2 counter	PME-1 primary	Fam108B counter	GSTO1 counter	PAD4 inh	LYPLA1 inh
COC(=O)N1C(=O)[C@@](c2ccccc2)(C(C)C)N1C(=O)OC	3	11	1	3	-3	0
O=C(CCl)N(c1ccccc1)C1CCCCC1	3	-6	-3	67*	2	3
O=C(N/N=C/c1cc2c(cc1Cl)OCO2)c1ccc2c(c1)OCCO2	-4	-25	1	-1	0	-2
CCOc1ccc(NC(=O)CN(C)C(=O)c2c(-c3ccccc3)noc2C)cc1OCC	-2	0	.	.	-1	1
COc1ccc(-c2nnc(-c3ccc(N)cc3)o2)cc1	-1	7	8	1	-2	-2
N#Cc1ccc(Nc2nc(-c3ccc(O)cc3O)cs2)cc1C(F)(F)F	8	61*	.	.	-1	-6
N#CCn1c(CCl)nc2ccccc2c1=O	4	-2	3	48*	-5	4
C/C(=N\Nc1cccc([N+](=O)[O-])c1)c1cc(F)ccc1O	5	17	4	-8	-3	4
O=C(NNC(=O)c1cccnc1)NC1CCCCC1	2	-5	3	3	-2	-4
O=C1c2ccccc2/C(=C\C#Cc2ccccn2)N1c1ccccc1	.	.	.	.	1	.
Oc1[nH]c2ccccc2c1C=Nc1ccc2c(c1)OCO2	-1	31*	2	-1	3	0
COCCC(=O)N1CCC(n2nccc2NC(=O)c2ccccc2C)CC1	2	3	3	-2	-1	4
CC(C)Cn1c(N)c(C(=O)COC(=O)C2Cc3ccccc3CN2S(C)(=O)=O)c(=O)n(C)c1=O (stereo unspecified)	4	-6	.	.	-2	-1
CCc1ccc(-c2cnc3nc[nH]c(=O)c3n2)cc1	2	-3	2	-2	3	4
O=C(N/N=C/c1c[nH]c2ccccc12)c1cc(-c2cccc3ccccc23)n[nH]1	-9	28*	3	-21	-4	-11
CC(C)c1cc(NC(=O)CCl)on1	-5	-5	-2	104*	0	4
CCN1/C(=C/C=C/c2oc3ccc4ccccc4c3[n+]2CC)Oc2ccc3ccccc3c21	-33	-57	118*	-34	-73	58*
CN(C(=O)c1cccc(NC(=O)C2CCN(C(=O)OC(C)(C)C)CC2)c1)C1CCCCC1	.	.	.	.	0	.
CCCn1c(CCC(=O)Nc2ccccc2Cc2ccccc2)nc2cc(S(=O)(=O)N3CCOCC3)ccc21	-16	37*	-14	-8	-13	-9
O=C(Nc1ccccc1)Nc1n[nH]c2nnc(-c3ccccc3)c(-c3ccccc3)c12	3	0	0	4	1	0
COc1ccccc1NC(=O)CCC(=O)Nc1nnc(C(F)(F)F)s1	0	89*	0	1	2	2
CC1(C)CC(NC(=O)c2ccc(Cl)c(S(=O)(=O)N(Cc3ccccc3)c3ccccc3)c2)CC(C)(C)N1	-5	-7	-1	3	-2	3
Cc1ccc(S(=O)(=O)N2CCCCC2)cc1NC(=O)COC(=O)c1ccc2c(c1)OCO2	2	40*	-3	1	-2	-3
CCCCCNCc1ccc(Cl)cc1	3	4	0	0	-2	0
CN1CCN(c2nc3ccccc3nc2C(C#N)S(=O)(=O)c2ccccc2)CC1 (stereo unspecified)	4	1	1	-3	-5	0
SMILES	LYPLA2 counter	PME-1 primary	Fam108B counter	GSTO1 counter	PAD4 inh	LYPLA1 inh
CCOC(=O)COc1ccc(/C=C2/C(=O)NN(c3ccc(F)cc3)C2=O)cc1OC	0	1	12	6	0	1
COc1ccc(S(=O)(=O)N2CCCCCC2)cc1NC(=O)Cc1cc(OC)c(OC)c(OC)c1	-2	57*	3	-2	2	-4
O=S(=O)(Nc1ccc(N=Nc2ccc(O)c3ccccc23)cc1)c1ccccc1	7	39*	15	4	-17	-14
Cc1ccnc(NS(=O)(=O)c2ccc(NS(=O)(=O)c3cc(Cl)ccc3Cl)cc2)n1	0	-5	3	8	5	-2
C/C(=N\Nc1ccc(S(=O)(=O)Nc2ccccc2)cc1[N+](=O)[O-])c1ccncc1	2	9	2	7	-1	0
CCOC(=O)c1c(C)n(-c2ccccc2)c2ccc(OCCN(C)C)cc12	-11	5	-3	0	-3	1
CCN(CC)CC(=O)N1CCCC(N2CCN(c3cccc(C(F)(F)F)c3)CC2)C1 (stereo unspecified)	8	5	0	4	-1	-2
COc1ccc(OC)c(NC(=O)c2cc(S(=O)(=O)NCc3ccco3)ccc2F)c1	-4	7	2	36*	-1	-4
COc1ccc(OC)c(CCNC(=O)CCC(=O)N2CCOc3ccc(C)cc32)c1	5	-7	3	1	8	0
O=C(CCl)NC1CCCc2ccccc21 (stereo unspecified)	0	-9	4	72*	7	-2
O=C(NCCC1=CCCCC1)C1CCN(S(=O)(=O)c2cccs2)CC1	0	28*	-1	-2	1	1
COc1ccc(N2C(=O)[C@@H]3[C@H](C2=O)[C@H]2c4ccccc4C=CN2[C@@H]3C(=O)Nc2ccccc2)cc1	7	13	25*	22	-3	1
Cc1nnc(-c2ccccc2)c(=O)n1/N=C/c1c(O)ccc2ccccc12	-1	8	6	39*	-8	1
O=C(c1ccc2c(c1)OCO2)N1CCN(S(=O)(=O)c2ccc(Br)cc2Cl)CC1	2	1	.	.	-7	-1
CC(C)CN=C(NS(=O)(=O)c1ccccc1)C(Cl)(Cl)Cl	-4	1	-1	78*	-1	0
Cc1cccc(NC(=O)CN2C(=O)COc3ccc(Cl)cc32)c1	40*	-2	0	3	3	-2
O=C(O)c1cc(-c2ccc(/C=N/NC(=S)Nc3ccccc3)o2)ccc1Cl	1	22	5	48*	-2	3
O=S(=O)(c1ccc(NC(=S)N2CCN(c3ccc(O)cc3)CC2)cc1)N1CCOCC1	35*	2	2	15	-2	1
O=C(CSc1nnc2ccccn12)c1ccc(Cl)cc1	1	-2	1	36*	-1	2
CS(=O)(=O)N1N=C(c2ccccc2)CC1c1ccc2c(c1)OCO2 (stereo unspecified)	-11	28*	-7	3	-10	-9
COc1ccc2c(c1)OC(O)(C(F)(F)F)CC2=O (stereo unspecified)	-4	4	-2	36*	-3	-3
N#CC1=C(N)C(C#N)(C#N)C(c2cccnc2)C2CN(C(=O)OCc3ccccc3)CC=C12 (stereo unspecified)	16	28*	0	23	1	3
